What all share (settings): treatment time: 24 h
Test [1] concerns A549-ACTB-RAB5A. The test is described as follows: lowest phenotypically active concentration; higher = less potent. The gist of the method:
(§1)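 Each of fifteen gene-edited A549, HepG2 and WPMY1 reporter lines, marked with BFP for segmentation and GFP and RFP/FusionRed, was treated in four wells at 0.3, 1, 3 or 9 µM for 24 h prior to live imaging. Normalisation of per-well live-cell features used solvent control wells. Deviation needed ≥3 of 4 wells beyond the 95th percentile of control Euclidean distances, and reproducibility needed a median replicate Pearson correlation above the 95th percentile of non-replicates. Both were required for phenotypic activity.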

Test [2] has as its system A549-GM130-SQSTM1. The description is as above. The gist of the method:
as §1

Test [3] deals with A549-TUBA1B-RELA. The test is described as above. In short, it runs like this: as §1
Test [4] has as its system WPMY1-GM130-SQSTM1. The description is as above. The gist of the method: as §1
Test [5] has as its system A549-ACTB-RAB5A. Nature of the test: phenotypically active (imaging signature differs from DMSO and reproducible) at any of 0.3-9 uM (binary (1 = active, 0 = inactive)); higher = active. The gist of the method: as §1
The test system of the next test is A549-CANX-COX4. Described as above. The gist of the method: as §1
Test [6] has as its system A549-GM130-SQSTM1. The description is as above. In short, it runs like this: as §1
The test system of the next test is A549-TP53BP1-CLTA. The description is as above. In short, it runs like this:
as §1

For test [7], the system named is A549-TUBA1B-RELA. The description is as above. In short, it runs like this: as §1
Test [8] has as its system HepG2-ACTB-RAB5A. Described as above. The gist of the method: as §1
The subject of a further test is HepG2-CANX-COX4. The description is as above. In short, it runs like this: as §1
The test system of a further test is HepG2-GM130-SQSTM1. Described as above. In short, it runs like this:
as §1

In another test the test system is HepG2-TP53BP1-CLTA. Described as above. In short, it runs like this: as §1
The next test has as its system HepG2-TUBA1B-RELA. The test is described as above. In short, it runs like this: as §1
For another test, the system named is WPMY1-ACTB-RAB5A. The description is as above. The gist of the method: as §1
The next test has as its system WPMY1-CANX-COX4. The test is described as above. In short, it runs like this: as §1
For test [9], the system named is WPMY1-GM130-SQSTM1. The description is as above. In short, it runs like this: as §1
The next test concerns WPMY1-TP53BP1-CLTA. Described as above. In short, it runs like this:
as §1

Another test concerns WPMY1-TUBA1B-RELA. Described as above. In short, it runs like this: as §1
The test system of test [10] is HepG2-ACTB-RAB5A. The test is described as follows: lowest phenotypically active concentration; higher = less potent. In short, it runs like this: as §1

For `CC(=O)O[C@@H]1C[C@H]2C(C)(C)C(=O)C=C[C@]2(C)[C@H]2CC[C@@]3(C)[C@H](c4ccoc4)OC(=O)[C@H]4O[C@]43[C@@]21C` [gedunin], the “lowest phenotypically active concentration” value in the test with A549-ACTB-RAB5A [1] was found to be 3 µM; with A549-GM130-SQSTM1 [2], 9 µM; in the test on A549-TUBA1B-RELA [3], 9 µM; in the test on WPMY1-GM130-SQSTM1 [4], 9 µM. Also, the phenotypically active in the test on A549-ACTB-RAB5A [5] was 1 (active); with A549-CANX-COX4, 0 (inactive); in the test with A549-GM130-SQSTM1 [6] it was 1 (active); in the test with A549-TP53BP1-CLTA it was 0 (inactive); in the test on A549-TUBA1B-RELA [7] it was 1 (active); with HepG2-ACTB-RAB5A [8], 0 (inactive). Further, the phenotypically active with HepG2-CANX-COX4, with HepG2-GM130-SQSTM1, with HepG2-TP53BP1-CLTA, with HepG2-TUBA1B-RELA, in the test on WPMY1-ACTB-RAB5A and in the test on WPMY1-CANX-COX4 was 1 (active) in each case. In addition, the figures for the phenotypically active in the test on WPMY1-GM130-SQSTM1 [9], with WPMY1-TP53BP1-CLTA and in the test on WPMY1-TUBA1B-RELA were 1 (active), 0 (inactive) and 0 (inactive), respectively.
`N#C/C(=C/c1ccc(-c2cc(Cl)ccc2Cl)o1)C(=O)Nc1cccc2ncccc12`: the “lowest phenotypically active concentration” value in the test with A549-ACTB-RAB5A [1] is 3 µM; with A549-GM130-SQSTM1 [2], 9 µM; in the test on A549-TUBA1B-RELA [3] it was ≤ 0.3 µM; with HepG2-ACTB-RAB5A [10] it was 3 µM. Also, the phenotypically active in the test with A549-ACTB-RAB5A [5] is 1 (active); in the test with A549-CANX-COX4, 0 (inactive); with A549-GM130-SQSTM1 [6] it was 1 (active); in the test on A549-TP53BP1-CLTA, 0 (inactive); with A549-TUBA1B-RELA [7] it was 1 (active); in the test on HepG2-ACTB-RAB5A [8], 1 (active). Further, the phenotypically active in the test with HepG2-CANX-COX4 is 0 (inactive); with HepG2-GM130-SQSTM1 it was 0 (inactive); in the test with HepG2-TP53BP1-CLTA, 0 (inactive); in the test with HepG2-TUBA1B-RELA, 0 (inactive); in the test with WPMY1-ACTB-RAB5A, 0 (inactive); with WPMY1-CANX-COX4, 1 (active). The phenotypically active in the test with WPMY1-GM130-SQSTM1 [9], with WPMY1-TP53BP1-CLTA and in the test with WPMY1-TUBA1B-RELA was 0 (inactive) throughout.
As for `CCOC(=O)c1c(CSc2ccccc2)n(C)c2cc(Br)c(O)c(CN(C)C)c12` [arbidol], the “lowest phenotypically active concentration” value in the test on A549-ACTB-RAB5A [1], in the test with A549-GM130-SQSTM1 [2], in the test on A549-TUBA1B-RELA [3], in the test on HepG2-ACTB-RAB5A [10] and in the test on WPMY1-GM130-SQSTM1 [4] was 9 µM in each case. The phenotypically active in the test with A549-ACTB-RAB5A [5] was 1 (active); in the test on A549-CANX-COX4 it was 0 (inactive); with A549-GM130-SQSTM1 [6], 1 (active); in the test with A549-TP53BP1-CLTA, 0 (inactive); in the test with A549-TUBA1B-RELA [7] it was 1 (active); in the test on HepG2-ACTB-RAB5A [8] it was 1 (active). Moreover, the phenotypically active in the test on HepG2-CANX-COX4 is 1 (active); in the test on HepG2-GM130-SQSTM1, 1 (active); with HepG2-TP53BP1-CLTA, 1 (active); in the test with HepG2-TUBA1B-RELA, 1 (active); in the test on WPMY1-ACTB-RAB5A, 0 (inactive); with WPMY1-CANX-COX4, 0 (inactive). The phenotypically active in the test with WPMY1-GM130-SQSTM1 [9] was 1 (active); with WPMY1-TP53BP1-CLTA it was 0 (inactive); in the test on WPMY1-TUBA1B-RELA, 0 (inactive).
On to `CCCc1cc(C)n(C)c(=O)c1CN(C)C(=O)c1cc(-c2ccc(N3CCN(C(C)C)CC3)nc2)cc2c1cnn2C(C)C`, for which the “lowest phenotypically active concentration” value was found to be 3 µM in the test with A549-ACTB-RAB5A [1]; 3 µM in the test with A549-GM130-SQSTM1 [2]; 3 µM in the test on A549-TUBA1B-RELA [3]; 9 µM with HepG2-ACTB-RAB5A [10]; 3 µM in the test on WPMY1-GM130-SQSTM1 [4]. The phenotypically active in the test with A549-ACTB-RAB5A [5] was 1 (active); in the test on A549-CANX-COX4, 0 (inactive); with A549-GM130-SQSTM1 [6], 1 (active); in the test with A549-TP53BP1-CLTA it was 0 (inactive); in the test with A549-TUBA1B-RELA [7], 1 (active); in the test on HepG2-ACTB-RAB5A [8], 1 (active). The phenotypically active is 0 (inactive) in the test on HepG2-CANX-COX4; 1 (active) with HepG2-GM130-SQSTM1; 1 (active) in the test with HepG2-TP53BP1-CLTA; 0 (inactive) in the test on HepG2-TUBA1B-RELA; 1 (active) in the test with WPMY1-ACTB-RAB5A; 1 (active) in the test with WPMY1-CANX-COX4. For the same molecule, the phenotypically active in the test on WPMY1-GM130-SQSTM1 [9], with WPMY1-TP53BP1-CLTA and in the test on WPMY1-TUBA1B-RELA was 1 (active) in each case.
`CC(=O)Nc1ccc(NC(=S)NC(=O)c2ccc(C(C)(C)C)cc2)cc1` [Tenovin-1]: the “lowest phenotypically active concentration” value in the test with A549-ACTB-RAB5A [1], with A549-GM130-SQSTM1 [2], with A549-TUBA1B-RELA [3] and with WPMY1-GM130-SQSTM1 [4] was 1 µM in each case. The phenotypically active in the test on A549-ACTB-RAB5A [5] was 1 (active); with A549-CANX-COX4 it was 0 (inactive); with A549-GM130-SQSTM1 [6], 1 (active); in the test on A549-TP53BP1-CLTA, 0 (inactive); in the test on A549-TUBA1B-RELA [7] it was 1 (active); in the test on HepG2-ACTB-RAB5A [8], 0 (inactive). In addition, the phenotypically active in the test on HepG2-CANX-COX4 was 1 (active); with HepG2-GM130-SQSTM1, 0 (inactive); in the test on HepG2-TP53BP1-CLTA it was 1 (active); in the test on HepG2-TUBA1B-RELA it was 1 (active); with WPMY1-ACTB-RAB5A, 1 (active); in the test on WPMY1-CANX-COX4, 1 (active). For the same molecule, the phenotypically active in the test on WPMY1-GM130-SQSTM1 [9], in the test with WPMY1-TP53BP1-CLTA and with WPMY1-TUBA1B-RELA was 1 (active) each time.

These data come from the supplement of paper PMC7411054.
